test system: THRa homodimer (NR concentration 90 nM); experiment: PBM binding z-score (relative to random genomic background probes); higher = stronger binding; sequences stand for … in GC…GCGATTGACAGCGTAGAATGAAGG
How it was run: (§1)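 Scanned fluorescence from custom Agilent 4×180K protein-binding microarrays was regression-normalized. Binding z-scores use random background probes as reference. Ligand-free nuclear receptor dimers were incubated on the arrays for 1 h and detected with antibodies against each partner (one per run).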

Sequence	PBM binding z-score
ACTATTAGTTAACTTAGGGCAACCGATACGACGC	0.447
GCAGACAGGTGAAACGCAGGTTACTCAGGGTGGC	-0.27
CCTCGGAGGACAGAAGGTCAGAGCAGTCCGCTTT	-0.117
CATGCTAGGTCATGGTCAGCTAATCTACAGTATG	1.06
GCTTACGGGTCAAAGGTGATAGCATGAATAGAAT	-0.0269
CGTCCAAGGTCTATGCTAGGTCAGTGAAAGCATT	0.687
ATCTCTAGGTAACCAAGTTAAGTGAATGCCGAAC	0.542
CGTCCAAGGTCAGAGAGGTCTGTGAATGCCGAGT	1.64
AGACTGAGGTTATACGTAGATCAGGGAAGAAAGT	0.684
ACTATTAGTTGACTTTGGGCAACCGATACGACGC	0.0342
ATATGTAGGTTACAGCCGGGTCATTCAGGCTATG	1.89
TCATATAGGGAAATGCTAGGTGAAAGTCCGATCT	0.365
ATATGTAGGTTACATCCAGGTCATTCAGGCTATG	3.46
GCGACTGGGGCTTCAGCAGGTTACCATAACTTAA	-0.0641
TGACCAAGGTGAAAGGTCGTTGATGCACGCCTTG	0.487
CTACCAAGGTAAACAAGGTCGTTGATTACTATTC	1.5
TCTCGGAGGACACGAAGGTCAGATCTTTCCAGAG	0.979
CTCGAAAGGTCGTGCTCAGGTGAGTGTACCAAAC	1.21

test system: VDR:RXRa (NR concentration 270 nM, RXRa partner concentration 90 nM); experiment: as above
How it was run: as §1

Sequence	PBM binding z-score
ATATGTTGGTTAAGGGTCATTCAGGTTGGTTCGC	5.55
CGTCAAAGTTCACGGTAACGTAACAGAAAGCAGC	4.74
CCTACTGGCCCAAAAAGGTCATTGATGCCGATAA	4.47
CCGACTGGGGCAAAGGTTTCCATACTCAGTACGA	-0.277
TGTCGGAGGACACGAAAGGTCAGAGCTCGACATC	3.34
CCTTACGGGTCACTCCAGGTTATAACATCGGAGT	4.09
TCTACTAGGTCAGTTGGTCAGCTAACGAGCTGCC	0.701
CCTTATGGGTCACTGACAGGTTATAGCATTTGGA	2.89
CCTTCCGGGTCACTCCAGGTTATAGCATCGGAGT	4.21
TTACCAAGGTGAAGGTGGTTGATCCCTCTGTAGA	0.0919
TGTCAAAGTTAAAAGGTAACGTAAGTATCCACAC	0.375
GTACCAAGGTGAATCGGTCGTTGATGAGTAGGCG	-0.122
ACTAGCAGGCCAAGTTTGGGTCACACAAACAAAG	0.933
TTTAGCAGGCCAGAGGGTCACTCAAGAGGTACGG	1.55
ACTAGCAGGCCAAGGGTCACTCCAGATTAGTCCG	2.32
AGAATGAAGTTATACGTAGATCAGGGAAGAAAGT	-0.299
ATCGAAAGGTCGAGGTGAGTCTAGAGAAAGGGAA	3.21

Sequence	PBM binding z-score
GCATAAAGGTAATACAAGGTGAAAGTCCGATTGT	1.05
ACTATTAGTTAACTTAGGGCAACCGATACGACGC	0.299
GCAGACAGGTGAAACGCAGGTTACTCAGGGTGGC	-0.128
CCTCGGAGGACAGAAGGTCAGAGCAGTCCGCTTT	1.82
CATGCTAGGTCATGGTCAGCTAATCTACAGTATG	1.79
GCTTACGGGTCAAAGGTGATAGCATGAATAGAAT	4.42
CGTCCAAGGTCTATGCTAGGTCAGTGAAAGCATT	0.278
CGTCCAAGGTCAGAGAGGTCTGTGAATGCCGAGT	4.72
AGACTGAGGTTATACGTAGATCAGGGAAGAAAGT	1.42
ACTATTAGTTGACTTTGGGCAACCGATACGACGC	0.238
TCATATAGGGAAATGCTAGGTGAAAGTCCGATCT	0.702
ATATGTAGGTTACATCCAGGTCATTCAGGCTATG	4.11
GCGACTGGGGCTTCAGCAGGTTACCATAACTTAA	-0.361
TGACCAAGGTGAAAGGTCGTTGATGCACGCCTTG	2.96
CTACCAAGGTAAACAAGGTCGTTGATTACTATTC	4.73
TCTCGGAGGACACGAAGGTCAGATCTTTCCAGAG	2.61
CTCGAAAGGTCGTGCTCAGGTGAGTGTACCAAAC	3.44

test system: VDR homodimer (NR concentration 270 nM); experiment: as above
How it was run: as §1

Sequence	PBM binding z-score
ATATGTTGGTTAAGGGTCATTCAGGTTGGTTCGC	4.89
CGTCAAAGTTCACGGTAACGTAACAGAAAGCAGC	4.02
CCTACTGGCCCAAAAAGGTCATTGATGCCGATAA	2.65
CCGACTGGGGCAAAGGTTTCCATACTCAGTACGA	-0.026
AGAATGAGGTTGAGATCAGGGAAACAGAATACAT	0.0379
TGTCGGAGGACACGAAAGGTCAGAGCTCGACATC	1.38
CCTAGCAGGCCAATCTGGGTCACTCATGGCTTGA	0.00452
CCTTACGGGTCACTCCAGGTTATAACATCGGAGT	1.19
ACTAGCAGGCCAAGTTTGGGTCATTCAAACAAAG	0.69
TCTACTAGGTCAGTTGGTCAGCTAACGAGCTGCC	0.162
CCGACTCGGGCAAGGTTACCATAACGCACAGCCA	-0.43
CCTTATGGGTCACTGACAGGTTATAGCATTTGGA	0.502
CCTTCCGGGTCACTCCAGGTTATAGCATCGGAGT	1.77
TTACCAAGGTGAAGGTGGTTGATCCCTCTGTAGA	-0.454
TGTCAAAGTTAAAAGGTAACGTAAGTATCCACAC	-0.239
GTACCAAGGTGAATCGGTCGTTGATGAGTAGGCG	-0.443
ACTAGCAGGCCAAGTTTGGGTCACACAAACAAAG	0.103
TTTAGCAGGCCAGAGGGTCACTCAAGAGGTACGG	0.332
ACTAGCAGGCCAAGGGTCACTCCAGATTAGTCCG	1
AGAATGAAGTTATACGTAGATCAGGGAAGAAAGT	-0.183

Sequence	PBM binding z-score
ATCGAAAGGTCGAGGTGAGTCTAGAGAAAGGGAA	0.695
GCATAAAGGTAATACAAGGTGAAAGTCCGATTGT	0.291
ACTATTAGTTAACTTAGGGCAACCGATACGACGC	0.283
GCAGACAGGTGAAACGCAGGTTACTCAGGGTGGC	-0.446
CCTCGGAGGACAGAAGGTCAGAGCAGTCCGCTTT	0.311
CATGCTAGGTCATGGTCAGCTAATCTACAGTATG	0.15
GCTTACGGGTCAAAGGTGATAGCATGAATAGAAT	1.07
CGTCCAAGGTCTATGCTAGGTCAGTGAAAGCATT	0.404
ATCTCTAGGTAACCAAGTTAAGTGAATGCCGAAC	-0.108
CGTCCAAGGTCAGAGAGGTCTGTGAATGCCGAGT	1.65
AGACTGAGGTTATACGTAGATCAGGGAAGAAAGT	0.49
ACTATTAGTTGACTTTGGGCAACCGATACGACGC	0.298
ATATGTAGGTTACAGCCGGGTCATTCAGGCTATG	2.96
TCATATAGGGAAATGCTAGGTGAAAGTCCGATCT	0.19
ATATGTAGGTTACATCCAGGTCATTCAGGCTATG	2.88
GCGACTGGGGCTTCAGCAGGTTACCATAACTTAA	-0.284
TGACCAAGGTGAAAGGTCGTTGATGCACGCCTTG	1.31
CTACCAAGGTAAACAAGGTCGTTGATTACTATTC	2.04
TCTCGGAGGACACGAAGGTCAGATCTTTCCAGAG	2.36
CTCGAAAGGTCGTGCTCAGGTGAGTGTACCAAAC	1.26
